Source: PubChem (The Scripps Research Institute Molecular Screening Center)
Only some compounds are listed: those with a hit (about 4.1% of all), similar ones and a draw of the others.
DAX1 inh-1: DAX1 (NR0B1) inhibitors, primary screen, cell-based, HEK293, Gal4-DAX1, luciferase luminescence | Nuclear receptor subfamily 0 group B member 1 (Homo sapiens), P51843 | HEK293 Gal4-DAX1 luciferase reporter | inhibition, % at 6.75 µM | actives 0.99% (n = 340,000) | AID 504766, 2011;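 active means inhibition above the mean over all tested compounds plus 3 SD, cut at about 4.2% in these data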;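 further: 0% = DAX1-transfected cells with DMSO and 100% = empty-vector control cells with DMSO; inhibition shows as a rise in luminescence from relieved DAX1 repression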
hgDAF12 agonist: H. glycines DAF-12 receptor agonists, primary screen, cell-based, luminescence, HEK293, GAL4 fusion, UAS-luciferase | Nuclear hormone receptor DAF-12 (Heterodera glycines), GAL4 fusion | HEK293 GAL4-hgDAF12 UAS-luciferase reporter, agonist luminescence; normalized to butyrate control | activation, % at 6.8 µM | actives 1.8% (n = 370,000) | AID 687014, 2013;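 active means activation above a cutoff set at the mean of all screened compounds plus 3 SD, cut at about 10% in these data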;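 further: 0% = DMSO wells and 100% = sodium butyrate wells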
DAX1 inh-2: DAX1 (NR0B1) inhibitors on StAR promoter, primary screen, cell-based, luminescence, SF-1 (NR5A1), full-length DAX-1 | inhibition, % at 6.8 µM | AID 652010, 2013 | actives 1.1% (n = 370,000) | HEK293T StAR-luciferase reporter, SF-1/DAX-1 repression relief;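 active means inhibition above the mean over all tested compounds plus 3 SD, cut at about 3.6% in these data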;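 further: 0% = DAX-1 cells with DMSO and 100% = cells lacking DAX-1 with DMSO; higher inhibition means more luminescence from relief of DAX-1 repression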
hcDAF12 agonist: H. contortus DAF-12 nuclear receptor activators, primary screen, cell-based, luminescence, HEK293, lit1-tk-luc reporter | HEK293 hcDAF-12 lit1-tk-luc reporter; 0% DMSO, 100% Δ7-dafachronic acid | AID 652067, 2013 | activation, % at 6.8 µM | actives 1.4% (n = 370,000);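 active means activation above the mean of all tested compounds plus 3 SD, cut at about 5.5% in these data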;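 further: 100% = response to 3 µM Δ7-dafachronic acid high control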
ssDAF12 agonist: S. stercoralis DAF-12 nuclear receptor activators, primary screen, cell-based, luminescence, HEK293, GRIP1 co-expression, lit1-tk-luc. Nuclear hormone receptor DAF-12 (Strongyloides stercoralis). HEK293 ssDAF-12/GRIP1 lit1-tk-luc reporter; % of 3 µM dafachronic acid response. activation, % at 6.8 µM. actives 1% (n = 370,000);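 active means activation above the mean over all tested compounds plus 3 SD, cut at about 0.9% in these data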;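 further: 0% = DMSO-only wells and 100% = 3 µM delta7-dafachronic acid wells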
LXR ag: LXR agonists, Gal4 luciferase reporter, confirmation, counter-screen for hcDAF-12 agonist project, cell-based, luminescence, HEK293, H. contortus campaign; shares compounds with hcDAF12 agonist; HEK293 Gal4-LXR tk-luc reporter, 24 h; normalized: DMSO 0%, positive control 100%; activation, % at 6.8 µM; 3,400 tested, under 10 active;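 active means mean percent activation of the reporter above a cutoff set as the average over tested compounds plus their standard deviation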
Target sequence (P55055 whole entry, looked up, the tested form may be a part): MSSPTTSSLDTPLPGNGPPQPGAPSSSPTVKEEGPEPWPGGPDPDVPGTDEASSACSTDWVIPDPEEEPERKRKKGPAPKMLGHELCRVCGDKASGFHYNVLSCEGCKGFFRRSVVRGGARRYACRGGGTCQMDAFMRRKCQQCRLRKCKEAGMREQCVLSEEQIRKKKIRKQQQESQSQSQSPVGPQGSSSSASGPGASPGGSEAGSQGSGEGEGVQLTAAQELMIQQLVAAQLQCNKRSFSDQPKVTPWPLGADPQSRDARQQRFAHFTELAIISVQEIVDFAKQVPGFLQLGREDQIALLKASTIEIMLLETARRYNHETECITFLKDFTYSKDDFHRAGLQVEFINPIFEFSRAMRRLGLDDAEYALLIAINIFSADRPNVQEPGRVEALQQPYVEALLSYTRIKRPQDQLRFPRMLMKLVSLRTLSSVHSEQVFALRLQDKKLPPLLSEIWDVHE
hcDAF12 conf: H. contortus DAF-12 receptor agonists, confirmation, cell-based, luminescence, HEK293, lit1-tk-luc, triplicate | actives 61% (n = 3,400) | activation, % at 6.8 µM | HEK293 hcDAF-12 lit1-tk-luc reporter; % of Δ7-dafachronic acid response | shares compounds with hcDAF12 agonist;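 active means mean activation across triplicate tests above the threshold derived from the earlier primary screen, cut at about 5.5% in these data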;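 further: 0% = DMSO only wells and 100% = 3 µM Δ7-dafachronic acid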
* hit, by the source's call; x = no result shown.

SMILES	DAX1 inh-1	hgDAF12 agonist	DAX1 inh-2	hcDAF12 agonist	ssDAF12 agonist	LXR ag	hcDAF12 conf
COc1ccc(C)c2sc(=NC(=O)c3ccccc3)n(C)c12	1.0	3.5	2.4	10.0*	0.4	1.9	13.2*
CC1(Cc2ccc(F)cc2)C(=O)Nc2ccc(-c3cccnc3)cc21 (stereo unspecified)	x	1.2	-1.8	-2.2	-1.9	x	x
C=C1CSc2nc(=O)c3c4c(sc3n21)CCCC4	-0.6	1.7	0.1	7.0*	-1.1	-0.3	1.2
Cn1c(C(=O)Nc2ccccc2)cc2sccc21	3.8	11.1*	1.0	7.0*	1.4*	0.8	11.7*
CCOc1ccc2nc(SCC(=O)Nc3ccc4c(c3)OCCO4)[nH]c2c1	0.3	2.8	0.1	7.3*	-0.7	-0.2	0.7
COc1ccc(Cl)cc1S(=O)(=O)N1CCN=C1C	1.1	-1.3	0.6	12.2*	1.6*	-0.2	2.4
Cn1c(NC(=O)C[n+]2cc(-c3ccccc3)n3c2CCC3)cc(=O)n(C)c1=O	-0.8	2.2	0.3	7.1*	-1.0	-0.3	0.3
COC(=O)C[C@@H]1CC[C@H]2[C@@H](COc3ccc(NC(=O)c4cc(C)on4)cc3C(=O)N2C)O1	x	2.4	-0.2	-1.2	-0.9	x	x
Cn1c(=NC(=O)CN2C(=O)C3CC=CCC3C2=O)sc2ccccc21 (stereo unspecified)	-1.5	-0.4	0.5	2.2	0.1	x	x
Cc1cc(Cl)ccc1OCC(=O)NNC(=O)c1cccs1	0.4	2.3	-0.7	-2.1	-1.4	x	x
Cc1ccc(NC2=Nc3ccccc3CS2)cc1	-1.0	19.0*	2.8	15.2*	1.6*	2.1	14.4*
CCCC(C)NC(=O)Cc1ccccc1[N+](=O)[O-] (stereo unspecified)	1.2	3.4	0.8	7.3*	1.1*	-0.2	5.9*
COC(=O)C1=C(C)N(Cc2ccc(C(F)(F)F)cc2)C(=NCc2cccc(C(F)(F)F)c2)NC1c1ccccc1C(F)(F)F (stereo unspecified)	x	9.2	0.0	0.5	-0.8	x	x
Cc1ccc(OC(=O)CCC(=O)NC(C)c2ccccc2)cc1 (stereo unspecified)	-1.1	-1.0	0.0	-2.0	-0.8	x	x
Cc1nn(-c2ccccc2)c2sc(C(=O)N3CCC4(CC3)OCCO4)cc12	x	1.7	-0.3	-3.5	-1.2	x	x
CN=c1scc(C)n1/N=C/c1ccc(O)cc1O	-2.5	6.3	3.6*	7.6*	0.7	1.9	6.6*
Oc1[nH]c2ccccc2c1N=Nc1cccc(Cl)c1	0.6	9.0	0.9	8.9*	1.2*	1.0	13.3*
COC(=O)C[C@H]1C[C@H]2c3cc(NC(=O)Nc4ccc(F)cc4)ccc3O[C@H]2[C@@H](CO)O1	2.0	-2.6	-1.6	-1.2	-1.6	x	x
Cn1cc(C(=O)N/N=C/C(Br)=C/c2ccccc2)ccc1=O	0.0	-1.2	-0.8	7.6*	-0.8	-0.1	2.9
CC1(c2nnnn2Cc2ccccc2)CCSCC(=O)N1Cc1cccs1 (stereo unspecified)	x	-0.8	0.3	-0.5	-0.5	x	x
CC(=O)/C(=N\Nc1ccccc1)Sc1nncn1C	0.8	2.1	0.4	8.4*	0.2	-0.1	3.2
Cc1ccc(C2=Nc3ccccc3N=C(C(Cl)Cl)C2)cc1	-0.8	19.1*	3.8*	16.9*	2.8*	1.3	9.9*
COc1ccccc1Cc1c(C(C)(C)C)nc2ccc(C)cn12	x	7.1	0.4	6.6*	0.8	-0.1	4.0
c1ccc(-c2nc(-c3cccnc3)n[nH]2)cc1	x	7.2	-0.2	1.3	-0.6	x	x
O=C(Nc1cccc2ccccc12)c1ccc(F)cc1	0.3	7.0	0.6	-0.1	-0.4	x	x
SMILES	DAX1 inh-1	hgDAF12 agonist	DAX1 inh-2	hcDAF12 agonist	ssDAF12 agonist	LXR ag	hcDAF12 conf
Cc1cccc(-c2cc3nc(C)cc(N4CC(C)CC(C)C4)n3n2)c1 (stereo unspecified)	1.0	0.5	0.2	-1.9	-1.0	x	x
O=C(O)c1cc(N/N=C/c2cccc3ccccc23)ccc1Cl	2.1	1.3	0.5	8.4*	-0.5	1.0	8.2*
Cc1sc2c(c1C)CN(C(C)(C)C)CN2C(=O)c1ccccc1	0.6	8.9	1.5	6.8*	0.8	0.1	6.4*
O=Nc1c(-c2c(O)[nH]c3cc(Br)ccc23)[nH]c2ccccc12	-0.2	2.2	-0.1	1.8	-0.4	x	x
Cc1c(NC(=O)c2nn3c(C(F)(F)F)cc(-c4ccccc4)nc3c2Cl)c(=O)n(-c2ccccc2)n1C	-1.3	2.5	-0.1	6.8*	-1.2	-0.3	-0.6
O=C(Cc1ccccc1)NCC1COc2ccccc2O1 (stereo unspecified)	0.9	-0.7	0.2	1.2	-1.4	x	x
CCCC1CCC2(CC1)CCC2OC(=S)Nc1ccccc1C(F)(F)F (stereo unspecified)	x	2.6	x	-1.3	-1.1	x	x
Cc1cccc(N2CCN(C(=O)CN3C(=O)NC(C)(C)C3=O)CC2)c1C	0.7	0.2	-0.3	-1.0	-1.0	x	x
COc1ccccc1-c1cc(-c2cc(Cl)ccc2O)n[nH]1	0.3	2.6	-0.3	1.9	-1.4	x	x
Cc1noc(C)c1NC(=O)N1C[C@H](O)COC[C@H]2O[C@@H](CC(=O)NCC3CCCCC3)CC[C@@H]21	x	3.1	0.8	-1.7	-0.9	x	x
Cn1c(O)c(N=Nc2nc(-c3ccccc3)cs2)c2ccccc21	1.4	1.5	0.2	11.8*	-0.3	0.0	7.4*
c1ccc2sc(NCC3CCCO3)nc2c1 (stereo unspecified)	3.8	10.1	4.2*	8.2*	0.2	0.6	4.5
CC(C)(C)C1CCc2c(sc3c2C(=O)NC(c2ccco2)N3)C1 (stereo unspecified)	1.5	0.2	-0.5	7.5*	-0.4	0.4	4.3
Cc1ccc(C(=O)NC2CCCCN(C)C2=O)cc1 (stereo unspecified)	x	1.9	1.2	-0.2	-0.8	x	x
O=C(COC(=O)c1ccc2c(c1)C(=O)N(Cc1ccncc1)C2=O)Nc1ccccc1[N+](=O)[O-]	-0.4	0.9	0.6	7.0*	0.4	-0.1	6.2*
